Experimental data reported in PubChem BioAssay AID1053133 (Broad Institute, 2014).
Several values for one entry are separate records, joined by “and”; a condition that tells them apart may be missing. Identical values can stand only once. The whole screen tested about 89,000 compounds, of which about 10 (0.01%) were called active. About 10% were inconclusive and are not listed. Rule as the data show it: active = activity change below about -37% (passing the limit was not always enough); inconclusive = no clear call, values can overlap the other calls; tested in A549 cells. A selection follows.

Assay: Vaccinia orthopox stage-specific inhibition, primary screen, cell-based, single point (AID 1053133)
Conditions: Vaccinia-infected cells, mCherry/Venus stage reporter fluorescence, stronger effect = lower value, concentration not given here; activity change (Venus): measured here: Venus reporter, other viral stage

SMILES | activity change (Venus) | activity change (mCherry)
O=C(Nc1ccccc1)N1C[C@@H]2[C@H](c3ccccc31)[C@H](CO)N2C(=O)c1ccccn1 | 5.62% | 10.2% (inactive)
Cc1ccc(S(=O)(=O)N(C)C[C@@H]2Oc3ccc(NS(=O)(=O)c4ccc(F)cc4)cc3CC(=O)N([C@@H](C)CO)C[C@H]2C)cc1 | -2.68% | 2.93% (inactive)
COc1ccccc1NC(=O)N[C@H]1CC[C@H](CCn2cc(-c3cccnc3)nn2)O[C@@H]1CO | 7.22% | -4.31% (inactive)
COc1ccc(-c2cn(CC[C@@H]3CC[C@@H](NC(=O)CCN4CCCCC4)[C@@H](CO)O3)nn2)cc1 | 11.2% | 5.57% (inactive)
O=C(Cc1ccccn1)N[C@@H]1CC[C@H](CCn2cc(-c3ccc(F)cc3)nn2)O[C@@H]1CO | -0.00768% | 11% (inactive)
Cc1ccc(S(=O)(=O)N[C@@H]2CC[C@@H](CCn3cc(C(C)C)nn3)O[C@H]2CO)cc1 | 2.74% | -0.697% (inactive)
COc1ccc2c3c(n(C)c2c1)[C@H](CO)N(C(=O)c1ccc(F)cc1)CC31CCN(C(C)=O)CC1 | 7.75% | 25% (inactive)
COC(=O)C[C@@H]1CC[C@@H]2[C@H](COc3ccc(NC(=O)Nc4cccc(F)c4)cc3C(=O)N2C)O1 | 6.13% | 6.13% (inactive)
CCNC(=O)[C@@H]1[C@@H](CO)[C@@H]2Cn3c(ccc(C4=CCCCC4)c3=O)[C@@H]2N1Cc1ccccc1F | -3.86% | 2.73% (inactive)
O=C(Nc1cc(F)ccc1F)N[C@H]1CC[C@H](CCn2cc(C3CCCC3)nn2)O[C@@H]1CO | -13.1% | -6.78% (inactive)
C[C@H]1CN([C@@H](C)CO)C(=O)c2cc(C3=CCCC3)cnc2O[C@H]1CN(C)C(=O)Nc1ccc(F)cc1 | 6.92% | 7.38% (inactive)
C[C@@H]1CN([C@@H](C)CO)C(=O)c2cc(NC(=O)C3CCCCC3)ccc2O[C@@H](C)CCCCO[C@H]1CN(C)C(=O)Nc1ccc2c(c1)OCO2 | 1.19% | 1.01% (inactive)
CC(C)NC(=O)N1[C@H](C(=O)N2CCc3ccccc3C2)[C@@H](CO)[C@@H]2Cn3c(cccc3=O)[C@@H]21 | 7.39% | 13.3% (inactive)
CCN1[C@@H]2Cn3c(ccc(C4=CCCCC4)c3=O)[C@H]1[C@@H](C(=O)N1CCCCC1)[C@@H]2CO | -4.76% | -0.187% (inactive)
C[C@H]1CN([C@@H](C)CO)C(=O)c2cc(/C=C/c3ccccc3)cnc2O[C@@H]1CN(C)C(=O)NC1CCCCC1 | -19.2% | -26.2% (inactive)
CS(=O)(=O)N1CC(=O)N2[C@@H](CO)[C@@H](c3ccc(C#CCC4CCCC4)cc3)[C@@H]2C1 | -6.84% | -14.6% (inactive)
COc1ccc(CN2[C@@H](CO)[C@@H]3c4ccccc4N(C(=O)Nc4ccccc4)C[C@@H]32)cc1 | -11.3% | -12.7% (inactive)
CCS(=O)(=O)Nc1ccc2c(c1)C(=O)N(C)[C@H]1CC[C@H](CC(=O)NCc3ccccc3F)O[C@H]1CO2 | 8.23% | -6.34% (inactive)
O=C(C[C@H]1C=C[C@H](NC(=O)CC2CC2)[C@@H](CO)O1)NCc1ccccc1 | 4.6% | 4.83% (inactive)
Cc1noc(C)c1NC(=O)N[C@@H]1CC[C@H](CCNC(=O)C2CCC2)O[C@@H]1CO | 3.06% | -10.7% (inactive)

SMILES | activity change (Venus) | activity change (mCherry)
CO[C@H]1CN(C)C(=O)c2ccc(NC(=O)C3CC3)cc2OC[C@@H](C)N(Cc2ccc(F)cc2)C[C@@H]1C | -14.9% | -29.4% (inactive)
CC(=O)N1[C@@H]2Cn3c(ccc(C4=CCCC4)c3=O)[C@H]1[C@@H](C(=O)NC1CCC1)[C@@H]2CO | 2.6% | 11.3% (inactive)
O=C(Cc1cccnc1)N1CC(=O)N2[C@H](CO)[C@H](c3ccc(C#CC4CCCC4)cc3)[C@@H]2C1 | -12.7% | -12.6% (inactive)
O=C(N[C@@H]1CC[C@H](CCn2cc(-c3ccccn3)nn2)O[C@@H]1CO)c1ccccc1 | -0.983% | 0.892% (inactive)
O=C(NC[C@H]1CC[C@H]2[C@H](CN2Cc2cccc(Cl)c2)O1)C1CC1 | 6.08% | 4.96% (inactive)
CN(C)C(=O)c1cccc(-c2ccc3c(c2)[C@@H]2[C@@H](CCN2Cc2nccs2)[C@@H](CO)N3)c1 | -3.17% | -14.5% (inactive)
O=C(C[C@@H]1CC[C@@H]2[C@H](COC[C@H](O)CN2Cc2ccc(F)cc2)O1)NCc1ccncn1 | 9.14% | 13.7% (inactive)
CN1CCN(C(=O)C[C@H]2CC[C@H]3[C@@H](COC[C@H](O)CN3CC3CCCC3)O2)CC1 | -10.7% | -14.5% (inactive)
CCCc1cn(CC[C@@H]2CC[C@@H](NC(=O)CCN3CCCCC3)[C@H](CO)O2)nn1 | 6.3% | 4.68% (inactive)
COc1ccc(-c2cn(CC[C@H]3CC[C@@H](NC(=O)CCN4CCCCC4)[C@H](CO)O3)nn2)cc1 | 12% | 0.142% (inactive)
N#C[C@@H]1[C@H](c2ccccc2-c2cccc(F)c2)[C@@H](CO)N1C(=O)CN1CCOCC1 | 4.69% | 12.6% (inactive)
CO[C@H]1CN(C)C(=O)c2ccc(NC(=O)c3ccccc3F)cc2OC[C@H](C)N(C(=O)c2ccccc2F)C[C@H]1C | 2.58% | -1.92% (inactive)
Cc1cc(C(=O)Nc2ccc3c(c2)C(=O)N(C)[C@@H]2CC[C@@H](CC(=O)NC4CCCC4)O[C@@H]2CO3)no1 | 8.29% | 8.19% (inactive)
O=C(C[C@@H]1CC[C@@H]2[C@H](COC[C@H](O)CN2C(=O)Nc2cccc(Cl)c2)O1)NCCCN1CCOCC1 | 5.06% | 10% (inactive)
CCC(=O)N1CCC2(CC1)CN(S(C)(=O)=O)[C@@H](CO)c1c2c2ccc(OC)cc2n1C | 7.75% | 14.3% (inactive)
CC(C)CC#Cc1ccc2c(c1)O[C@H](CN(C)C(=O)Cc1cccnc1)[C@H](C)CN([C@@H](C)CO)S2(=O)=O | -21.5% | -32.3% (inactive)
O=C(Cc1ccccn1)N[C@H]1CC[C@H](CCn2cc(-c3ccc(F)cc3)nn2)O[C@H]1CO | 1.48% | 5.56% (inactive)
NCC[C@@H]1CC[C@@H](NC(=O)C2CCCC2)[C@H](CO)O1 | 0.29% | -7.04% (inactive)
COc1ccc(NC(=O)Nc2ccc3c(c2)C(=O)N([C@@H](C)CO)C[C@H](C)[C@H](CN(C)S(=O)(=O)c2ccccc2)OCCCC[C@@H](C)O3)cc1 | -1.69% | -0.413% (inactive)
C[C@@H]1CN([C@H](C)CO)C(=O)c2cc(-c3ccccc3)cnc2O[C@H]1CN(C)C(=O)NC1CCCC1 | -2.73% | 1.1% (inactive)

SMILES | activity change (Venus) | activity change (mCherry)
CCC(=O)N1CCC2(CC1)CN(Cc1cc(F)ccc1F)[C@@H](CO)c1c2c2ccc(OC)cc2n1C | -2.18% | 15.8% (inactive)
O=C(C[C@H]1CC[C@@H]2[C@H](COC[C@H](O)CN2C(=O)c2ccc3c(c2)OCO3)O1)NC1CCC1 | 9.5% | 3.32% (inactive)
O=C(Nc1ccccc1F)N[C@H]1CC[C@@H](CCNS(=O)(=O)c2ccc(F)cc2)O[C@@H]1CO | -12.7% | -16.7% (inactive)
O=C(C[C@H]1C=C[C@H](NC(=O)Nc2cc(F)ccc2F)[C@H](CO)O1)Nc1ccccc1 | -0.0195% | -4.16% (inactive)
COc1ccc2c3c(n(C)c2c1)[C@@H](CO)N(C(=O)c1ccc(F)cc1)CC31CN(C(=O)c2ccc(F)cc2)C1 | -9% | -10.3% (inactive)
COc1cccc(-c2ccc(CC[C@H]3O[C@H]4CC[C@@H](CO)O[C@H]4C[C@@H]3NS(C)(=O)=O)cc2)c1 | -32% | -32.8% (inactive)
O=C(C[C@@H]1CC[C@H]2[C@@H](COC[C@H](O)CN2Cc2ccc(F)cc2)O1)N1CCc2ccccc2C1 | -6.62% | -6.87% (inactive)
CN(C)CC(=O)N1[C@H](CO)[C@@H](c2ccc(-c3cccc(C(=O)N(C)C)c3)cc2)[C@@H]1C#N | -1.53% | 8.67% (inactive)
O=C(c1ccncc1)N1C[C@H]2[C@@H](c3ccccc31)[C@H](CO)N2C(=O)Nc1ccc(F)cc1 | 5.09% | 11% (inactive)
COCC(=O)Nc1ccc2c(c1)C(=O)N(C)[C@@H]1CC[C@H](CC(=O)NCC3CC3)O[C@H]1CO2 | 3.16% | 15.4% (inactive)
O=C(c1ccncc1)N1C[C@H]2[C@@H](c3ccccc31)[C@H](CO)N2C(=O)c1ccccn1 | 2.97% | 10.6% (inactive)
COc1ccc2c3c([nH]c2c1)[C@@H](CO)N(Cc1ccccc1F)CC31CN(C(=O)C2CC2)C1 | 19.6% | 12.9% (inactive)
CCCN(C)C[C@@H]1Oc2ncc(-c3cccc(C(=O)N(C)C)c3)cc2C(=O)N([C@H](C)CO)C[C@@H]1C | 1.46% | 23.1% (inactive)
C[C@@H]1CN([C@@H](C)CO)S(=O)(=O)c2ccc(-c3ccc(F)cc3)cc2O[C@@H]1CN(C)CC1CC1 | -14.3% | -33.2% (inactive)
Cn1cnc(S(=O)(=O)N2C[C@@H]3N[C@H](C2)C3c2ccc(/C=C/c3ccccc3)cc2)c1 (stereo partly drawn) | 2.7% and -14.5% | 7.98% (inactive) and -24.7% (inactive)
C[C@H](CO)N1C[C@H](C)[C@@H](CN(C)C(=O)Cc2ccncc2)Oc2ncc(C3=CCCCC3)cc2C1=O | -16% | -18.8% (inactive)
CCC(=O)N1CC2(C1)[C@H](c1ccccc1)[C@@H](CO)N2C(=O)c1ccccc1 | -1.49% | -4.89% (inactive)
COc1ccc(-c2ccc3n(c2=O)C[C@@H]2[C@@H](CO)[C@H](C(=O)Nc4ccccc4)[C@H]3N2C)cc1 | 4.65% | -0.0885% (inactive)
CO[C@H]1CN(C)C(=O)c2ccc(NC(=O)c3ccno3)cc2OC[C@@H](C)N(S(C)(=O)=O)C[C@H]1C | 16.7% | 24.5% (inactive)
